Measurements: paper PMC7862700, “An all-to-all approach to the identification of sequence-specific readers for epigenetic DNA modifications on cytosine”

How the values were obtained:
Test in all cases: DAPPL (digital affinity profiling via proximity ligation, sequencing); 10 mM Tris-HCl pH 7.5, 50 mM NaCl, 1 mM DTT, 4% glycerol, room temperature, 30 min; GST-TFs on glutathione beads, 16-mer random dsDNA library, 0.1% formaldehyde crosslink after washing; high values mean tight binding
FEV = biological target: T1, FEV (Homo sapiens, UniProt Q99581 1-238); conditions: protein: recombinant; tags: N-terminal GST; dsDNA, one strand shown
T1 sequence: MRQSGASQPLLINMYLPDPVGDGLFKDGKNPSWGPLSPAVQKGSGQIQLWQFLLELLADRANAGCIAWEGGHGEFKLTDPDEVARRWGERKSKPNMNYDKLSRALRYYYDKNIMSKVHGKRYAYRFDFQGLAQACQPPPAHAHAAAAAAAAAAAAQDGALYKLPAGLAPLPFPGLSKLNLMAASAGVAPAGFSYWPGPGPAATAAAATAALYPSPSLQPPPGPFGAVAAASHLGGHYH
How it was run: (§1)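 Binding signal is each hexamer's read frequency for a factor divided by its frequency in the tag-only sample. The factors were GST-fused human transcription factors from yeast, captured on glutathione beads, DNA-barcoded and pooled with that sample. Pools were incubated with 200 nmole of a random double-stranded 16-mer DNA library in Tris/NaCl/DTT/glycerol buffer at room temperature for 30 min, then washed, crosslinked with 0.1% formaldehyde, proximity-ligated with BsaI/T4 ligase (1 h, 37 °C), PCR-amplified and sequenced on an Illumina NextSeq500.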

ETV5 = ETV5 (Homo sapiens, UniProt P41161 1-510); conditions: protein: recombinant; tags: N-terminal GST; dsDNA, one strand shown
Sequence of ETV5 (P41161 whole entry): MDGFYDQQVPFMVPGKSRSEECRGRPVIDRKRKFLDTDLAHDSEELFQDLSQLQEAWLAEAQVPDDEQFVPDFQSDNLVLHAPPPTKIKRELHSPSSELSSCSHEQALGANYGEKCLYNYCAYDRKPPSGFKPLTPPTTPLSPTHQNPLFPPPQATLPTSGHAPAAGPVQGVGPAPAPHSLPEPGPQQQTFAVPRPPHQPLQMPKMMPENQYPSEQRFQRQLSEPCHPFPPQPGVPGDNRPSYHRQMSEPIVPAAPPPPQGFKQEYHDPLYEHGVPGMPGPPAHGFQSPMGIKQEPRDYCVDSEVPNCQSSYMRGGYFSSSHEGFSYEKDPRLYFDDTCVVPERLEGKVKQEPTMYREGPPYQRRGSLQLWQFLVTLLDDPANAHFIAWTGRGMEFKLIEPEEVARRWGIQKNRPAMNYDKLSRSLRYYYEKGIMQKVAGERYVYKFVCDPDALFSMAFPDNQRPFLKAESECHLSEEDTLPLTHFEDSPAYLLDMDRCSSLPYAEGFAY
How it was run: as §1

HSF1 = HSF1 (Homo sapiens, UniProt Q00613 1-529); conditions: protein: recombinant; tags: N-terminal GST; chain copies: 3; dsDNA, one strand shown
Sequence of HSF1 (Q00613 whole entry): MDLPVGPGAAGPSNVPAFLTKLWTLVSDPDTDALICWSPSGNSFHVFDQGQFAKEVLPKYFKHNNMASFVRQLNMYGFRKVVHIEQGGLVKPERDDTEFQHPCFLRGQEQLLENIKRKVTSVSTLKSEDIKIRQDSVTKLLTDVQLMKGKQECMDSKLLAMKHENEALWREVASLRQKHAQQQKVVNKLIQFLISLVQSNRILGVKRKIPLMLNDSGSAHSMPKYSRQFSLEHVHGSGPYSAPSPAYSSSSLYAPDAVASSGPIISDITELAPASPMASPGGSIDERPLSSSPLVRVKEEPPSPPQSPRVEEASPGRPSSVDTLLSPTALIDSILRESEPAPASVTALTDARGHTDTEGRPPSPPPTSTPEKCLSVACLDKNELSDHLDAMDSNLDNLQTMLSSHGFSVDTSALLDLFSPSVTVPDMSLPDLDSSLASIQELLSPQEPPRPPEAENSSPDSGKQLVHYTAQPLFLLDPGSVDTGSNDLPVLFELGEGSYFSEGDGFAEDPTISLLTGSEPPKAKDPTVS
How it was run: as §1

SPIC = biological target: T2, SPIC (Homo sapiens, UniProt Q8N5J4 1-248); conditions: protein: recombinant; tags: N-terminal GST; dsDNA, one strand shown
T2 sequence: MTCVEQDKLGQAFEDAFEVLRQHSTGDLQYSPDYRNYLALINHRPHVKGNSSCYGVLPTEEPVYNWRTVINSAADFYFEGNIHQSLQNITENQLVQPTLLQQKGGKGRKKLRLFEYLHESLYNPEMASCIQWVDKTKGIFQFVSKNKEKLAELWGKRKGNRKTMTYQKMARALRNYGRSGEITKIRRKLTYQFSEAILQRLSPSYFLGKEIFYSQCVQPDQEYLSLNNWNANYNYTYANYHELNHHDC
How it was run: as §1

ELF4 = ELF4 (Homo sapiens, UniProt Q99607 1-663); conditions: protein: recombinant; tags: N-terminal GST; dsDNA, one strand shown
Sequence of ELF4 (Q99607 whole entry): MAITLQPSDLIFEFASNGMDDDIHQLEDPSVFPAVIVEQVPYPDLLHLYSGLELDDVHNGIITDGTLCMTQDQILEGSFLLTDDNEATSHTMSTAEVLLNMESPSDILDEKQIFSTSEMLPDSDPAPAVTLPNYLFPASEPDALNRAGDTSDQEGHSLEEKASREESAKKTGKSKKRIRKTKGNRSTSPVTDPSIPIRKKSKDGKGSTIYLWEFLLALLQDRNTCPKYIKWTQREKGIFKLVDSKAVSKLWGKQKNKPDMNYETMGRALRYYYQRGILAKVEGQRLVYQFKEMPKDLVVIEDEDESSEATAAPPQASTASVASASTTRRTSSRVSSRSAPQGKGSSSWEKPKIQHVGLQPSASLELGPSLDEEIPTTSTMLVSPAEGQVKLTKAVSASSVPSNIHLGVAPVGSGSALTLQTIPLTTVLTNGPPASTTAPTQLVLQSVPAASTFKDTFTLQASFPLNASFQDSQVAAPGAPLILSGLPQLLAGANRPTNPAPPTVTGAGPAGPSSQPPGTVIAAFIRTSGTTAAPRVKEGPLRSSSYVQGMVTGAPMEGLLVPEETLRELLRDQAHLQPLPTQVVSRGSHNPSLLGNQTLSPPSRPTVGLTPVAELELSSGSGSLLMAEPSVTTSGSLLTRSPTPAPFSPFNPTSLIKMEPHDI
How it was run: as §1

ELK4 = biological target: T3, ELK4 (Homo sapiens, UniProt P28324-2 1-405); conditions: protein: recombinant; tags: N-terminal GST; dsDNA, one strand shown
T3 sequence: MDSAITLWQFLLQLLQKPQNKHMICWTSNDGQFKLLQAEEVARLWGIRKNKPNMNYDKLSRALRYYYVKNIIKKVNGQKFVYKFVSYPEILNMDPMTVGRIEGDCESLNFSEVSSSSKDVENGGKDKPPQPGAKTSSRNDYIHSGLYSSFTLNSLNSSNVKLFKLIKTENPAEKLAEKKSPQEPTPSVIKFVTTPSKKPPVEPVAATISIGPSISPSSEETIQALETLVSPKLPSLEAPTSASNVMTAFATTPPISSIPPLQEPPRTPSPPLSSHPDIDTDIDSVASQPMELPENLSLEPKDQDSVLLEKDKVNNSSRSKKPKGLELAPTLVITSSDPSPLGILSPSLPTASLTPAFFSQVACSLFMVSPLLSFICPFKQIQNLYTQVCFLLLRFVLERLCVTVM
How it was run: as §1

ETV2 = biological target: T4, ETV2 (Homo sapiens, UniProt O00321 1-342); conditions: protein: recombinant; tags: N-terminal GST; dsDNA, one strand shown
T4 sequence: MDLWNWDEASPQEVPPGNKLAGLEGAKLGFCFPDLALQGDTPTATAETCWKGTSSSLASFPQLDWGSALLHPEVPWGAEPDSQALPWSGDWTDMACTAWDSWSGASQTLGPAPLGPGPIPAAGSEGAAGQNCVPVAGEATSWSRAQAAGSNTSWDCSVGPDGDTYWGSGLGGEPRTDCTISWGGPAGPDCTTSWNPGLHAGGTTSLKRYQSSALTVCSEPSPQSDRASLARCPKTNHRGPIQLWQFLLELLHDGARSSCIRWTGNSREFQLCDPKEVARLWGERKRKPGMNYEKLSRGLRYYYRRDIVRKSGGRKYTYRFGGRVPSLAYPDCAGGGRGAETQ
How it was run: as §1

ELF3 = biological target: T5, ELF3 (Homo sapiens, UniProt P78545 1-371); conditions: protein: recombinant; tags: N-terminal GST; dsDNA, one strand shown
T5 sequence: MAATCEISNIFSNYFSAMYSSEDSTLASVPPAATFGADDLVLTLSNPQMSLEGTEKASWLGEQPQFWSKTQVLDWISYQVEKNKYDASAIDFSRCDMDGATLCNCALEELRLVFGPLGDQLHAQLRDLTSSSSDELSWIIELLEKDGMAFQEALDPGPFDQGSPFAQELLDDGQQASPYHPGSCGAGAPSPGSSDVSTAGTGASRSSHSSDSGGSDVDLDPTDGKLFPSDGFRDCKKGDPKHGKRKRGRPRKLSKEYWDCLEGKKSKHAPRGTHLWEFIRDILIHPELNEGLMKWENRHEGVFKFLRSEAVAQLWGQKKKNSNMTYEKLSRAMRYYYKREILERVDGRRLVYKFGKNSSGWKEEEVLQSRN
How it was run: as §1

CRX = CRX (Homo sapiens, UniProt O43186 1-299); conditions: protein: recombinant; tags: N-terminal GST; dsDNA, one strand shown
Sequence of CRX (O43186 whole entry): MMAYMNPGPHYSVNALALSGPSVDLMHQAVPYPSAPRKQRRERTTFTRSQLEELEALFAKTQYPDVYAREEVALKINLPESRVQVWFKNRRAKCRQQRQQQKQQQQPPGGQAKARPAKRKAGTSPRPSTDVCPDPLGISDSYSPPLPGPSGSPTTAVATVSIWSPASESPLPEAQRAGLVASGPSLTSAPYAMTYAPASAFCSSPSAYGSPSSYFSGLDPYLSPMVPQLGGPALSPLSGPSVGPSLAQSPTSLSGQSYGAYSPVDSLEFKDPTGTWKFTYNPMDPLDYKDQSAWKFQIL
How it was run: as §1

ETV1 = ETV1 (Homo sapiens, UniProt P50549 1-477); conditions: protein: recombinant; tags: N-terminal GST; dsDNA, one strand shown
Sequence of ETV1 (P50549 whole entry): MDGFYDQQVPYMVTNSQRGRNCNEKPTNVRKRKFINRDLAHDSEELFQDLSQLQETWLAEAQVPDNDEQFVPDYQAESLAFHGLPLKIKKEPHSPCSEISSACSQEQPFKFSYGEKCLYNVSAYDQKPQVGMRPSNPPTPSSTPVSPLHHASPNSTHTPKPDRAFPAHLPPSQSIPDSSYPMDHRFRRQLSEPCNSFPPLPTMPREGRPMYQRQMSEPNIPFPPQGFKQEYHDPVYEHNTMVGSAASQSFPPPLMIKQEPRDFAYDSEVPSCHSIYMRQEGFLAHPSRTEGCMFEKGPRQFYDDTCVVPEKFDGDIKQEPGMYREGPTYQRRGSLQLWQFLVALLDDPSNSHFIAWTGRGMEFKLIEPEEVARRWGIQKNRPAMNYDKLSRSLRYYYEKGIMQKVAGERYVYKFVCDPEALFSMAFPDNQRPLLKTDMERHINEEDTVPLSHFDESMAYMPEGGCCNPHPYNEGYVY
How it was run: as §1

ERF = biological target: T6, ERF (Homo sapiens, UniProt P50548 1-548); conditions: protein: recombinant; tags: N-terminal GST; dsDNA, one strand shown
T6 sequence: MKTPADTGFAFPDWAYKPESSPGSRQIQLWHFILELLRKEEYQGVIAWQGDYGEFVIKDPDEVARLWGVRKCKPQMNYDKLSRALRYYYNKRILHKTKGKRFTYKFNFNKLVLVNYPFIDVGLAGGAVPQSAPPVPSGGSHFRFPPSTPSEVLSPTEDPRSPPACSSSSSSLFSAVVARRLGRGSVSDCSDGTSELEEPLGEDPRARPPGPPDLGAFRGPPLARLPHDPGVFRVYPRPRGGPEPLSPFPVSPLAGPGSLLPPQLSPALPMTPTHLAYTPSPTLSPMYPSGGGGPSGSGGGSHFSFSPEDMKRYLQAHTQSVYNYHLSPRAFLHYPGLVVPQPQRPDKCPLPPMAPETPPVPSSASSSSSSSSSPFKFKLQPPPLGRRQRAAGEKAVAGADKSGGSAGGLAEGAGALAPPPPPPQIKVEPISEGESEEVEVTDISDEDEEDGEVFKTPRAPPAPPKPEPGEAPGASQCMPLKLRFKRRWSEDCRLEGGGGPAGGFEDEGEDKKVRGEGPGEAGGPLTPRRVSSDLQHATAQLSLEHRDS
How it was run: as §1

ETV3L = biological target: T7, ETV3L (Homo sapiens, UniProt Q6ZN32 1-361); conditions: protein: recombinant; tags: N-terminal GST; dsDNA, one strand shown
T7 sequence: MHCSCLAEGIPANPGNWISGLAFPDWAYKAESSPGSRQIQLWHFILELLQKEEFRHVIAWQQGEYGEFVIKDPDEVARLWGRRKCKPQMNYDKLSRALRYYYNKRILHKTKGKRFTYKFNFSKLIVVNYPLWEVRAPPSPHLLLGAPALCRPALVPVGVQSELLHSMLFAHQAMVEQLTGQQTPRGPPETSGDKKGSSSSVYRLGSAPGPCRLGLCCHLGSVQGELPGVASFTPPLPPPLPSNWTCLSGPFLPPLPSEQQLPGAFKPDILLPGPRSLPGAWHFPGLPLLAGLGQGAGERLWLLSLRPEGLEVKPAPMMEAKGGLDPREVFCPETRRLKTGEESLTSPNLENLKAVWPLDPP
How it was run: as §1

ETS2 = biological target: T8, ETS2 (Homo sapiens, UniProt P15036 1-469); conditions: protein: recombinant; tags: N-terminal GST; dsDNA, one strand shown
T8 sequence: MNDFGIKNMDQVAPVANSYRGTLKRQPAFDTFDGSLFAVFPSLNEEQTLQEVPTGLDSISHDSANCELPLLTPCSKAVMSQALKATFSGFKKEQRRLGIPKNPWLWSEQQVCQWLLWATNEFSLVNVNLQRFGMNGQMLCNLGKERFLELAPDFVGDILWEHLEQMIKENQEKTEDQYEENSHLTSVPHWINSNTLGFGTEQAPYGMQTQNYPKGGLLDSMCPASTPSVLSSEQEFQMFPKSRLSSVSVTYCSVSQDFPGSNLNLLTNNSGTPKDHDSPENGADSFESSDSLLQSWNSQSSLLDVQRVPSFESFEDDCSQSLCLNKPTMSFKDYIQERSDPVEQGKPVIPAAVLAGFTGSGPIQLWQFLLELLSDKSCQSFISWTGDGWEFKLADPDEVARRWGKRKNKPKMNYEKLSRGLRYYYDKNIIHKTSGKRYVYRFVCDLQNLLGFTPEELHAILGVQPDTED
How it was run: as §1

SPDEF = biological target: T9, SPDEF (Homo sapiens, UniProt O95238 1-335); conditions: protein: recombinant; tags: N-terminal GST; dsDNA, one strand shown
T9 sequence: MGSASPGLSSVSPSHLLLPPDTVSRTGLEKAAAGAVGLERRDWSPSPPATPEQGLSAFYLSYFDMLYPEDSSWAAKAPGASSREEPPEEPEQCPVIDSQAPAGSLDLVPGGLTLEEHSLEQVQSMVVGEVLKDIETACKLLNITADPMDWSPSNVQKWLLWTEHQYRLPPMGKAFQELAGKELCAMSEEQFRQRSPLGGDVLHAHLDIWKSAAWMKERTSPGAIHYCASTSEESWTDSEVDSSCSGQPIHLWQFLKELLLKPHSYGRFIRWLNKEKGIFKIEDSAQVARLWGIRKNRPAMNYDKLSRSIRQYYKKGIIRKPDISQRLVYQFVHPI
How it was run: as §1

ETV7 = biological target: T10, ETV7 (Homo sapiens, UniProt Q9Y603 1-341); conditions: protein: recombinant; tags: N-terminal GST; dsDNA, one strand shown
T10 sequence: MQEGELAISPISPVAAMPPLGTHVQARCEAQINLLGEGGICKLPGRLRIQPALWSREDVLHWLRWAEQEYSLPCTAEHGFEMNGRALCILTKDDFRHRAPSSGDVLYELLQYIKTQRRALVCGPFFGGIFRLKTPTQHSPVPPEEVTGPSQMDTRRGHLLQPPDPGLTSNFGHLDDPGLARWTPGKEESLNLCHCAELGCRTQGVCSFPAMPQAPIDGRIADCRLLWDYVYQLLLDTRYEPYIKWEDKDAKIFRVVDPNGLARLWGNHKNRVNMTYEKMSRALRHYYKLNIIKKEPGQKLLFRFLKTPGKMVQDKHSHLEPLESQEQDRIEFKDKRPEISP
How it was run: as §1

ELF5 = biological target: T11, ELF5 (Homo sapiens, UniProt Q9UKW6-2 1-255); conditions: protein: recombinant; tags: N-terminal GST; dsDNA, one strand shown
T11 sequence: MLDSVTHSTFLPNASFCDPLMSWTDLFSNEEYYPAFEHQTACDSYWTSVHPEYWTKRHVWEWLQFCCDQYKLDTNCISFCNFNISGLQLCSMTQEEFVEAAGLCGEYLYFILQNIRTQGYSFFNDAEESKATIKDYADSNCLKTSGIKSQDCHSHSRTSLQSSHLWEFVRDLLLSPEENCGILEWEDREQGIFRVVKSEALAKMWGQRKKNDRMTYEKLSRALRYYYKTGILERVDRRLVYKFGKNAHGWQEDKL
How it was run: as §1

ETV3 = biological target: T12, ETV3 (Homo sapiens, UniProt P41162-2 1-143); conditions: protein: recombinant; tags: N-terminal GST; dsDNA, one strand shown
T12 sequence: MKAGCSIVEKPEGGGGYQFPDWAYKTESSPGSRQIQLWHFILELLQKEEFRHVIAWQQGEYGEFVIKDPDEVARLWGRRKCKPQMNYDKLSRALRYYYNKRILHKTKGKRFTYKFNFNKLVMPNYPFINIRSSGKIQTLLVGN
How it was run: as §1

ETV6 = ETV6 (Homo sapiens, UniProt P41212 1-452); conditions: protein: recombinant; tags: N-terminal GST; dsDNA, one strand shown
Sequence of ETV6 (P41212 whole entry): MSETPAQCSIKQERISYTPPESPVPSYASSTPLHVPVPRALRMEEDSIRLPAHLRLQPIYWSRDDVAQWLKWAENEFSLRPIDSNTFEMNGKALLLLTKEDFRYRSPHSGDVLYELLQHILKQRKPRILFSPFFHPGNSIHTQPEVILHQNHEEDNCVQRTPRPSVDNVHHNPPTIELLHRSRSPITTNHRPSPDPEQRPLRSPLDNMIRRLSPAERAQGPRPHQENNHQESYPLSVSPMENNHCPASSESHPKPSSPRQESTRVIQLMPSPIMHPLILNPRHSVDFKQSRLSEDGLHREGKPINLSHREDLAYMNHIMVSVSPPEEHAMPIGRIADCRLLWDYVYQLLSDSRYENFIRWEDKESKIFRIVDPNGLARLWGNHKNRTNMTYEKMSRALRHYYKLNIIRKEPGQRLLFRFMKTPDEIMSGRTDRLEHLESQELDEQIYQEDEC
How it was run: as §1

With TTTCTC the binding signal (FEV) was 1.52 fold enrichment (6-mer frequency, TF over GST control), the binding signal (ETV5) was 1.53 fold enrichment (6-mer frequency, TF over GST control) and the binding signal (HSF1) was 2.63 fold enrichment (6-mer frequency, TF over GST control). The binding signal (SPIC) was 1.55 fold enrichment (6-mer frequency, TF over GST control), the binding signal (ELF4) was 1.6 fold enrichment (6-mer frequency, TF over GST control) and the binding signal (ELK4) was 1.78 fold enrichment (6-mer frequency, TF over GST control). The binding signal (ETV2) was 1.65 fold enrichment (6-mer frequency, TF over GST control), the binding signal (ELF3) was 1.86 fold enrichment (6-mer frequency, TF over GST control) and the binding signal (CRX) was 1.67 fold enrichment (6-mer frequency, TF over GST control). The binding signal (ETV1) was 1.46 fold enrichment (6-mer frequency, TF over GST control), the binding signal (ERF) was 1.58 fold enrichment (6-mer frequency, TF over GST control) and the binding signal (ETV3L) was 1.68 fold enrichment (6-mer frequency, TF over GST control). For the same sequence, the binding signal (ETS2) was 1.77 fold enrichment (6-mer frequency, TF over GST control), the binding signal (SPDEF) was 1.49 fold enrichment (6-mer frequency, TF over GST control) and the binding signal (ETV7) was 1.57 fold enrichment (6-mer frequency, TF over GST control). The binding signal (ELF5) was 1.56 fold enrichment (6-mer frequency, TF over GST control), the binding signal (ETV3) was 1.62 fold enrichment (6-mer frequency, TF over GST control) and the binding signal (ETV6) was 1.65 fold enrichment (6-mer frequency, TF over GST control).
